# From PubChem BioAssay (EPA / NIEHS)
# Several values for one entry are separate records, joined by “and”; a condition that tells them apart may be missing. Identical values can stand only once. Inconclusive results are not listed. The source holds several records for some structures; these can differ, active in one and inactive in another. Activity calls are given as the source filed them. How the source made its calls: active means hit-call score of the fitted dose curve at least 0.9, where 1 is the maximum; inconclusive means response in the unintended direction; inactive means score below 0.9.
# Target: Cellular tumor antigen p53 (Homo sapiens) (UniProt P04637)
# Test: TOX21_p53_BLA_p2_ratio: Tox21 HCT-116 p53 Agonism Beta-lactamase Assay, Ratio, Phase 2 (AID 2283592)
# Description: TOX21_p53_BLA_p2 is a cell-based, single-readout assay that uses HCT116, a human intestinal cell line, […] in a 1536-well plate.TOX21_p53_BLA_p2_ratio is an assay readout measuring reporter gene via receptor activity and designed using inducible reporter (beta lactamase induction) detected with GAL4 b-lactamase reporter gene. The signal is derived from the ratio of cleaved (ch2) to uncleaved (ch1) reporter gene substrate used as the measure of target activity.Data from the assay component TOX21_p53_BLA_p2_ratio was analyzed into 1 assay endpoint. This assay endpoint, TOX21_p53_BLA_p2_ratio, was analyzed in the positive analysis fitting direction relative to DMSO as the negative control and baseline of activity. Using a type of inducible reporter, gain-of-signal activity can be used to understand changes in the reporter gene as they relate to the gene TP53. Furthermore, this assay endpoint can be referred to as a primary readout, because this assay has produced multiple assay endpoints and this ratio serves a reporter gene function to understand target activity. To generalize the intended target to other relatable targets, this assay endpoint is annotated to the DNA binding intended target family, where the subfamily is tumor suppressor.
# Thawing Method: Place 14 mL of pre-warmed thaw medium into a 15 mL of conical tub. Remove the vial of cells to be thawed from liquid nitrogen and thaw rapidly by placing at 37C in a water bath with gentle agitation for 1-2 minutes. Decontaminate the vial by wiping with 70% ethanol before opening in a biological safety cabinet. Transfer the vial contents drop-wise into 14 mL of thaw medium in a sterile 15-mL conical tub. Centrifuge cells at 900 rpm for 4 minutes and resuspend in thaw medium. Transfer contents to the T75 tissue culture flask containing Thaw Medium and place flask in a humidified 37C/5% CO2 incubator. Switch to growth medium at first passage.Propagation Method: Aspirate medium, rinse once in DPBS, add 0.25% Trypsin/EDTA and swirl to coat the cell evenly. Add an equal volume of Growth Medium to inactivate Trypsin after 2-3 minutes incubation at 37C. Centrifuge cells at 900 rpm for 4 minutes and resuspend in growth medium. Cell should be passage or fed at least twice a week.Assay Protocol: Harvest cells from culture in growth medium and resuspend in assay medium. 2.2 Dispense 4000 cells/5 uL/well into 1536-well black/clear bottom plates using a Multidrop dispenser. After the cells were incubated at 37C for 5 hours, 23 nL of compounds dissolved in DMSO were transferred to the assay plate by a PinTool resulting in a 217-fold dilution. Incubate the plates for 16 hours at 37C, 5% CO2. Add 1 uL of 6X LiveBLAzer FRET B/G (CCF4-AM) Substrate Mixture to each well using a BioRAPTR dispenser and incubate the plates at room temperature for 2 hours. Measure fluorescence intensity at 460 and 530 nm emission and 405 nm excitation by an Envision detector. Data is expressed as the ratio of 460nm/530nm emissions. Add 4 uL of Cell-titer Glo to each well using BioRAPTR and incubate the plates at room temperature for 2 hours. Measure fluorescence intensity by a VewLux plate reader.
# Chain of Cellular tumor antigen p53 (Homo sapiens) (P04637 whole entry, looked up): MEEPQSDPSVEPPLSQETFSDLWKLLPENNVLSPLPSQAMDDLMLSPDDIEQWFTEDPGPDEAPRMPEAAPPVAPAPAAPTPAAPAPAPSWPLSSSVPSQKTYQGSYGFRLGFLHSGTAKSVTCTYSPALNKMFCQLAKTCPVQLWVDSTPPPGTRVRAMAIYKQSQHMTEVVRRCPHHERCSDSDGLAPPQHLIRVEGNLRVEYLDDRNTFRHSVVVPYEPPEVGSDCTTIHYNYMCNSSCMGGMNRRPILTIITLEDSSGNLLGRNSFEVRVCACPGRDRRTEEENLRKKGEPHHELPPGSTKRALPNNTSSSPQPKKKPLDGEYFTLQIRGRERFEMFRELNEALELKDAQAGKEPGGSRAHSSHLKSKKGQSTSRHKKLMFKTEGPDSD
SMILES,outcome,AC50
COP(=S)(OC)Oc1cc(Cl)c(Cl)cc1Cl,inactive,–
CC(=O)OC(c1ccccc1)C(Cl)(Cl)Cl (stereo not given),inactive,–
CCC(C)c1cccc(C(C)CC)c1O (stereo not given),inactive,–
Clc1ccc(COC(Cn2ccnc2)c2ccc(Cl)cc2Cl)cc1 (stereo not given),–,60.3 µM (active) and 33.3 µM (active) and 23.5 µM (active)
CCC[CH2][Sn]([CH2]CCC)([CH2]CCC)[O]C(=O)c1ccccc1,–,23.9 µM (active)
CCOP(=S)(OCC)Oc1nc(Cl)c(Cl)cc1Cl,inactive,–
NC(=O)O,inactive,–
CNC(=O)O/N=C/C(C)(C)S(C)=O (stereo not given),inactive,–
Oc1ccc(-c2ccccc2)cc1,inactive,–
CCCCC(CC)CO[N+](=O)[O-] (stereo not given),inactive,–
ClC1=C(Cl)[C@]2(Cl)[C@H]3[C@H]([C@H]4C=C[C@H]3C4)[C@@]1(Cl)C2(Cl)Cl,inactive,–
CC(C)OC(=S)S,inactive,–
O=C/C=C/c1ccccc1,inactive,–
OCC(O)CCl (stereo not given),inactive,–
C1CCC(NC2CCCCC2)CC1,inactive,–
Cl/C=C\C[N+]12CN3CN(CN(C3)C1)C2,inactive,–
CCCCOCCOC(C)=O,inactive,–
c1ccc(N=NNc2ccccc2)cc1,inactive,–
CCN1CCC2(CC1)COc1cc3c(cc12)N(C(=O)c1ccc(-c2ccc(-c4nnc(C)o4)cc2C)cc1)CC3,–,64.8 µM (active)

SMILES,outcome,AC50
COc1cc2c(cc1OC)[C@@]13CCN4CC5=CCO[C@H]6CC(=O)N2[C@H]1[C@H]6[C@H]5C[C@H]43,inactive,–
O=C(Cc1ccccc1)c1ccccc1,inactive,–
CC(C)(C)c1cc(O)ccc1O,inactive,–
O=[N+]([O-])c1c(Cl)c(Cl)cc(Cl)c1Cl,inactive,–
Cc1ccccc1N,inactive,–
CC(=O)[O][Hg][c]1ccccc1,–,4.84 µM (active) and 12.5 µM (active) and 8.1 µM (active)
CCC(C)(C)c1ccc(O)c(C(C)(C)CC)c1,–,72.7 µM (active) and 66.4 µM (active)
[O-][Cl+2]([O-])O,inactive,–
O=C(Nc1ccc2[nH]ccc2c1)c1cc2cc(F)ccc2n1Cc1cccc(F)c1,–,59.4 µM (active)
CC(C)C1CCC(Cc2ccc(Cl)cc2)C1(O)Cn1cncn1 (stereo not given),–,67.8 µM (active)
C[C@@H]1C[C@@H]([C@H](O)CC2CC(=O)NC(=O)C2)C(=O)[C@@H](C)C1,inactive,13.5 µM (active)
CN(C)P(=O)(N(C)C)N(C)C,inactive,–
CC(=O)c1cc(C(C)(C)C)cc2c1CCC2(C)C,inactive,–
CCOP(OCC)OCC,inactive,–
C[C@H]1CCCC(=O)CCC/C=C/c2cc(O)cc(O)c2C(=O)O1,inactive,11.7 µM (active)
CCOC(=O)CP(=O)(OCC)OCC,inactive,–
C=C(C)C#N,inactive,–
ClCCBr,inactive,–
Cc1ccccc1C(=O)Nc1cccc(OC(C)C)c1,inactive,–
